About 83,000 compounds went through this panel and 20% of them were active in at least one assay; those are over-represented in the sample as a whole.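 48-hour exposure, single concentration, 96-well plates; percent growth endpoint where 0 means no net growth. Active: below 10.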 A number with no mark means an inactive call. Calls of active or inactive are those of the source.
System: MDA-MB-468 breast
Experiment: NCI-60 one-dose screen, 48 h (100 = growth as untreated, 0 = no growth, -100 = all killed)
Conditions: 10 µM unless noted

Row | Structure (SMILES) | growth
1 | COC(=O)c1cccc([N+](=O)[O-])c1 | 105%
2 | CCNc1nc(O)c(/C=C2\C=Nc3ncccc32)s1 | -34.7% (active)
3 | Cn1ncc2ccc(-c3nc(-c4ccccc4)[nH]c3-c3n[nH]c(=O)n3C3CC3)cc21 | 104%
4 | O=C(NCCCO)c1cc(Cl)ccc1O | -12.2% (active)
5 | CCn1cc(C(=O)N/N=C/c2cccs2)c(=O)c2cc(F)c(N3CCNC(C)C3)c(F)c21 (stereo not given) | 55.1%
6 | COc1cc2cc(NCc3ccc(Cl)cc3)nc(C)c2cc1OC | 63.4%
7 | CCO/C=N/C1=C(C#N)C(c2ccc(Cl)cc2)c2sc3c(C)cccc3c2O1 (stereo not given) | -3.01% (active)
8 | CC/C(Cc1ccccc1)=C(/c1ccc(O)cc1)c1ccc(OCCN2CCCC2)cc1 | -82.1% (active)
9 | COc1ccc(/C=C/C(=O)c2ccc(B(O)O)cc2)cc1O | 66.8%
10 | Cc1sc2ncnc(Sc3nc4ccccc4[nH]3)c2c1C | -86.6% (active)
11 | COc1cc(-c2cc(-c3ccc(N(C)C)cc3)nc(N3CCC(O)CC3)c2C#N)cc(OC)c1OC | -21.2% (active)
12 | Cc1ccc2c(C)c3c(ccc4ccccc43)c[n+]2c1 | -42.1% (active)
13 | O=C1COCCN1c1ccc(Nc2nc(Cl)nc(OCc3cn(Cc4ccccc4)nn3)n2)cc1 | 62.1%
14 | C[C@@H](NC(=O)c1ncnc(N)c1Cl)c1ncc(C(=O)Nc2cc(C(F)(F)F)c(Cl)cn2)s1 | 92.6%
15 | C[C@@H]1C(=O)N(C[C@H](Cc2ccccc2)NC(=O)OCc2ccccc2)[C@]1(Cc1ccccc1)C(=O)OC(C)(C)C | 46.7%
16 | NC(N)=Nc1ccc(Oc2cccc(Nc3ccc(Br)c(C(F)(F)F)c3)c2)cn1 | -80.3% (active)
17 | COc1ccc(-c2nc(SCCC(C)C)nc(N/N=C(/C)c3ccc(C)cc3)c2C#N)cc1 | 105%
18 | CC(C)(C)n1cc(-c2ccnc(NCCNS(=O)(=O)c3ccc(F)cc3)c2)c(-c2cccc(O)c2)n1 | 8.72% (active)
19 | CC(/C=C1\SC(=S)N(CC(=O)NC(Cc2c[nH]c3ccccc23)C(=O)O)C1=O)=C\c1ccccc1 (stereo not given) | 95.1%
20 | CN(C)CCCNC(=O)c1cncnc1Nc1ccc(OCc2cccc(F)c2)c(Cl)c1 | -7.83% (active)

Row | Structure (SMILES) | growth
21 | O=c1onc(-c2ccccc2)c2ccccc12 | 108%
22 | CCCCCCCCCCCC[S+](C)CC(=O)[O-] (stereo not given) | -53.1% (active)
23 | CN1CCN(C(=S)SCCCCOc2cc(=O)oc3ccccc23)CC1 | 56.3%
24 | Cn1cc(-c2nnc(-c3cn(C)c4ncccc34)o2)c2ccccc21 | -11.4% (active)
25 | CCOC(=O)NCCc1ccccc1 | 112%
26 | COc1cc(/C=N/n2cnc3oc(-c4ccccc4)cc3c2=N)cc(CN2CCCCC2)c1O | -35.8% (active)
27 | O=C(Nc1ccc(Br)cc1F)c1cc(Br)ccc1O | -13.6% (active)
28 | CC(C)(C)n1cc(-c2ccnc(NCCCNS(=O)(=O)c3ccccc3)c2)c(-c2ccccc2)n1 | 25.1%
29 | CCc1cccc(C)c1NC(=O)c1sc2nc3c(cc2c1N)CCCCC3 | 10.8%
30 | C=C(C)[C@@H]1CC[C@]2(C)[C@H](CC[C@@H]3[C@H]4[C@H]5OC[C@@]4(CCC5(C)C)CC[C@]32C)[C@@]1(C)CCCN | -68.2% (active)
31 | Oc1ccc(C(c2ccc(O)cc2)c2ccc(Br)cn2)cc1 | -35.7% (active)
32 | Cc1ccc(N(CC2=NCCN2)c2cccc(O)c2)cc1 | 93.3%
33 | CC(=O)c1ccc(Br)c([N+](=O)[O-])c1 | 112%
34 | O=C(N/N=C/c1c(Cl)cccc1Cl)c1ccc(C(F)(F)F)nc1Nc1cccc(C(F)(F)F)c1 | 11.9%
35 | C(=N\Nc1nnc2n1N=C(c1ccccc1)CS2)/c1ccc(OCc2ccccc2)cc1 | 88.9%
36 | CCCCOC(=O)c1c(C)[nH]c(/C=C2\N=C(c3ccc[nH]3)C=C2OC)c1C | -58.2% (active)
37 | CCOC(=O)c1c(C)c2c(n1C)CSc1cc(S(=O)(=O)c3ccccc3)c(=O)[nH]c1-2 | 2.42% [100 µM] (active)
38 | CCOC(=O)c1cccnc1Nc1ccc(NC(=O)Nc2ccc(Cl)c(C(F)(F)F)c2)cc1 | 21.3%
39 | C=C(C(N)=O)C(N)C(=O)O (stereo not given) | 121%
40 | COc1ccc(CN2C(=O)/C(=C\C(=O)c3ccc(OCCN4CCCC4)cc3)c3ccccc32)cc1 | 49.3%
